# Assay outcomes as filed in PubChem BioAssay.
# Rows were chosen to be rich in hits. Some 7.4% of all compounds tested hit in one or more screens of this group.
# NPC1 prom act: qHTS Assay for NPC1 Promoter Activators; Huh7 NPC1 promoter luciferase reporter, 24 h; Potency, µM (top dose mostly 9.22 µM), inactives show at the top dose activation, most hits filed as activators; 320,000 tested, 2.4% active; further: % of control where 0% means no effect; nearly all actives have a fitted effect of over 60% in size
#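 In 1536-well qHTS, Huh7 cells harboring an NPC1 promoter–luciferase construct received compound for 24 h; activation was quantified by luminescence following luciferase reagent addition.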
# Rab9 prom act: qHTS Assay for Rab9 Promoter Activators | Huh7 Rab9 promoter-luciferase reporter, luminescence, 24 h | Potency, µM (highest dose often 9.22 µM), for the others: top-dose activation, negative = inhibition, hits mostly activators | 320,000 tested, 2.8% active | AID 485297, 2010; further: % of control where 0% means no effect; nearly all actives have a fitted effect of over 60% in size
#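 Quantitative HTS format; Huh7 Rab9-luciferase reporter cells (1500/well) receive compound 2 h post-plating, incubate 24 h at 37 °C, then get luciferase reagent for 10 min before luminescence reading.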
# SMN2 splice enh: qHTS Assay for Enhancers of SMN2 Splice Variant Expression; HEK293 SMN2-luciferase splicing reporter, luminescence, 30-36 h; Potency, µM (doses to about 46.1 µM), for the others: top-dose activity change, positive = activation, actives largely listed as activators; 210,000 tested, 2.8% active; further: % of control where 0% means no effect; nearly all actives have a fitted effect of over 55% in size
#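 qHTS luciferase splicing reporter: luminescence rises when SMN2 exon 7 is included in transfected HEK293 cells. Compound exposure lasted 30-36 h at 37C, with 4.5 mM final sodium butyrate as control, followed by a ONE-Glo read.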
# ELG1 genotox: qHTS screen for small molecules that induce genotoxicity in human embryonic kidney (HEK293T) cells expressing luciferase-tagged ELG1; 330,000 tested, 1.3% active; Potency, µM (series often up to 46 µM), without a hit: at the highest dose activity change, positive = activation, actives largely listed as activators; AID 504466, 2011; HEK293T ELG1-luciferase reporter, luminescence, 16 h; further: % of control where 0% means no effect; nearly all actives have a fitted effect of over 60% in size
#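 Genotoxic stress is detected as increased luminescence from luciferase-tagged ELG1 in HEK293T cells, measured with ONE-Glo after a 16 hr treatment at 37 °C.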
# FLuc counter: qHTS profiling assay for firefly luciferase inhibitor/activator using purifed enzyme and Km concentrations of substrates (counterscreen for miR-21 project). AID 588342, 2011. purified FLuc, Km substrates, luminescence inhibition. Luciferin 4-monooxygenase (Photinus pyralis), P08659. 360,000 tested, 6.9% active. Potency, µM (top dose mostly 57.5 µM), for the others: at the highest dose activity change, negative = inhibition, usual class: inhibitors;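 further: plate controls were vehicle for no effect and reference inhibitor for full effect; nearly all actives have a fitted effect of over 55% in size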
# Target sequence (P08659 whole entry, looked up): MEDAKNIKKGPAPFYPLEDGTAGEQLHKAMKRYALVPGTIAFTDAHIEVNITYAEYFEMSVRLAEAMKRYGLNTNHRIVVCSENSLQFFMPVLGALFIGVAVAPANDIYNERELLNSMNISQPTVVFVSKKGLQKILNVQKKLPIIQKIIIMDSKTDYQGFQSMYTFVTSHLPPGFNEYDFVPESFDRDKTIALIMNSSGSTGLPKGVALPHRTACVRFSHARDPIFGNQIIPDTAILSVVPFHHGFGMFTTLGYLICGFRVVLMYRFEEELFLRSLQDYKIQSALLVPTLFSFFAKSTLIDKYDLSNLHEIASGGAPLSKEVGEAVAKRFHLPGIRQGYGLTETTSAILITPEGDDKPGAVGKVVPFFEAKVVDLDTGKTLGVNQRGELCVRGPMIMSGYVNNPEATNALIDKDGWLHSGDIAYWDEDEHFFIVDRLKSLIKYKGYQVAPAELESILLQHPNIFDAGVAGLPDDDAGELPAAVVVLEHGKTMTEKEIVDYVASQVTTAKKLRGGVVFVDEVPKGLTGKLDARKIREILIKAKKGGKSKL
#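 Purified P. pyralis luciferase (10nM final) with 10uM D-luciferin and 10uM ATP (Km levels) in 50mM Tris acetate pH 7.5, 10mM Mg acetate, 0.01% Tween-20, 0.05% BSA; qHTS 6-point titration, ~60 µM downward; luminescence read.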
# * marks the source's active call; other numbers are inactive results; ? = inconclusive; nt = no result shown; [ ] = dose if it differs, or a comment. The call rests on the fitted dose curve; in most records, active means well fitted curve in the direction sought with a large enough effect; inconclusive means small, poorly fitted or top-dose-only effect, or another doubt; inactive means no such curve, though single readings can be large; an effect the other way counts as inactive or inconclusive. Potency means the concentration at half of the fitted maximal effect.
SMILES,NPC1 prom act,Rab9 prom act,SMN2 splice enh,ELG1 genotox,FLuc counter
Cc1cccc(-n2c(C)c(C)c3c(N)ncnc32)c1,-4%,14%,nt,0%,-3%
COCc1cc(=O)n2[nH]c(C)cc2n1,-6%,-10%,-18%,-1%,9%
O=C(NCc1ccc2c(c1)OCO2)c1cc(-c2ccccc2Cl)on1,1%,-2%,12%,9%,17µM*
Cc1ccnc(NC(=O)CCCNC(=O)c2ccc(Cl)cc2)c1,?,?,nt,?,17µM*
Nc1ncnc2c1ncn2[C@@H]1O[C@H](COP(=O)(O)OP(=O)(O)O)[C@@H](O)[C@H]1O,nt,nt,-9%,nt,nt
COc1cc(/C=N/Nc2ccc(Cl)c(C(=O)O)c2)ccc1OCC(=O)N1C(C)CCCC1C (centres undefined),0%,-2%,22%,8%,?
COc1ccc(/C=N/N=C/c2ccc(OC)c(O)c2)cc1O,-1%,3%,0%,-1%,24µM*
C=CCc1ccccc1Oc1cc(OC)nc(N)n1,-1%,-7%,nt,3%,4%
CCOC(=O)CNC(=O)c1cc(-c2ccc3c(c2)OCCO3)oc1C,6%,21%,-11%,?,9.5µM*
O=C(Nc1ccccc1)O[C@@H]1C[C@H]2CCC(=O)N3CC[C@@H](C1)[C@@H]23,?,?,nt,?,21µM*
CN=c1scc(C)n1/N=C/c1ccc(O)cc1,3.2µM*,2.2µM*,?,3.2µM*,3µM*
O=[N+]([O-])c1cccc(S(=O)(=O)Nc2cccc(-c3ccc(N4CCOCC4)nn3)c2)c1,25%,?,nt,?,2.1µM*
N#CCCCCN1CCCC1,-2%,-2%,nt,0%,-2%
Cc1sc2nc(-c3ccccn3)[nH]c(=O)c2c1-c1ccccc1,24%,28%,52%,?,11µM*
CCN(CC)C(=O)CSc1nnc(CSc2ncccn2)n1C,1%,-3%,nt,2%,3%
COc1cc(OC)cc(-c2nc(-c3ccccc3OC)no2)c1,9%,21%,14%,8%,-15%
COc1cccc2cc(C(=O)Nc3ccc(F)c(F)c3)c(=O)oc12,nt,nt,2%,nt,0%
CCc1ccc(C(=O)COC(=O)c2ccc(Cl)nc2)cc1,17%,?,23%,2%,9.5µM*
Cc1ccc(NC(=O)CN2CCCCCC2)cc1Br,7%,1%,-18%,4%,-9%
CC(C)Cc1cc(C(=O)Nc2sc3c(c2C#N)CCCC3)no1,-1%,5%,-7%,3%,?
COc1ccc(C(=O)O/N=C(/C)c2cccs2)cc1,-3%,-2%,-3%,2%,0.076µM*
O=C(Nc1nnc(-c2ccc(Cl)cc2)o1)c1cccc(N2C(=O)CCC2=O)c1,2%,1%,12%,1%,12µM*
COc1cccc(NC(=O)Nc2nc(SC)ns2)c1,2.8µM*,1.4µM*,nt,?,6.7µM*
Cc1ccc(C(=O)NCCc2ccccc2)cc1,?,0.04µM*,nt,?,0.54µM*
COc1ccc(OCc2cc(C(=O)N(C)C3CCOC3)no2)c(Cl)c1 (centres undefined),2%,9%,nt,12%,?
Cc1c(C(=O)NC(Cc2ccccc2)c2nc3ccccc3[nH]2)cccc1[N+](=O)[O-] (centres undefined),-2%,2%,-3%,-2%,-14%
Cc1ccc(-n2nnnc2CNC(=O)c2ccccc2S(C)(=O)=O)cc1C,nt,nt,nt,nt,-2%
O=c1[nH]cnc2scc(-c3ccc(-c4ccccc4)cc3)c12,1.1µM*,1.1µM*,14µM*,1.8µM*,1.2µM*
O=C(O)/C=C\c1ccc(O)c(O)c1,nt,nt,-2%[20.6 µM],nt,nt
